Luciferase inh – inhibitors of firefly (Photinus pyralis) luciferase; P08659; purified P. pyralis luciferase, luminescence, biochemical; Potency, µM (highest dose often 115 µM), most hits filed as inhibitors; 2.5% of 76,000 active; further: nearly all actives have a fitted effect of over 65% in size
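Luminescence read by CCD imaging after purified firefly luciferase (10nM final) was added to substrate buffer holding 10uM D-luciferin and 10uM ATP, pH 7.5, pre-dosed with compound.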
3T3 cytotox – cytotoxic compounds in NIH 3T3 cells. NIH 3T3 viability, CellTiter-Glo ATP luminescence, 48-72 h. Potency, µM (titrated, usually from 96.7 µM), inactives show at the top dose activity change, negative = cytotoxicity, most hits filed as inhibitors. 4.3% of 94,000 active. AID 1345082; further: nearly all actives have a fitted effect of over 55% in size
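Cells were seeded at 400 per well, treated with pin-transferred compound, and kept 48 or 72 hr at 37 °C before CellTiter-Glo addition and luminescence imaging of cellular ATP.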
SNCA expr inhib – inhibitors of alpha-synuclein (SNCA) gene expression; HEK-293 SNCA-luciferase knock-in, luminescence, 24 h; Potency, µM (doses to about 57.2 µM), for inactives: at the top dose activity change, negative = inhibition, actives largely listed as inhibitors; 0.17% of 140,000 active; AID 1671194;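 further: plate controls were DMSO cells for no effect and cell-free wells for full effect; nearly all actives have a fitted effect of over 45% in size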
HEK293 viab – cell viability loss counter-screen; Potency, µM (highest dose often 57.1 µM), for the others: top-dose activity change, negative = cytotoxicity, actives largely listed as cytotoxic; 0.12% of 150,000 active; HEK-293-SNCA-luc viability, GF-AFC fluorescence, 24 h;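 further: 0% = DMSO-treated cells and -100% = medium-only wells without cells; nearly all actives have a fitted effect of over 30% in size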
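Cytotoxicity counterscreen: after 24 h compound treatment of genome-edited SNCA-luciferase HEK-293 cells, live-cell protease substrate GF-AFC read by fluorescence after 30 min; activity scaled between DMSO (0%) and medium-only (-100%), curves Hill-fitted.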
hNpr1 antagonist – human Npr1 receptor antagonism; 1.6% of 76,000 active; HEK293 hNpr1 GloSensor cGMP, ANP-stimulated luminescence; Potency, µM (doses to about 46.3 µM), inactives show at the highest dose activity change, negative = inhibition, usual class: inhibitors; P16066; calls by dose curve; further: nearly all actives have a fitted effect of over 60% in size
Target sequence (P16066 whole entry, looked up): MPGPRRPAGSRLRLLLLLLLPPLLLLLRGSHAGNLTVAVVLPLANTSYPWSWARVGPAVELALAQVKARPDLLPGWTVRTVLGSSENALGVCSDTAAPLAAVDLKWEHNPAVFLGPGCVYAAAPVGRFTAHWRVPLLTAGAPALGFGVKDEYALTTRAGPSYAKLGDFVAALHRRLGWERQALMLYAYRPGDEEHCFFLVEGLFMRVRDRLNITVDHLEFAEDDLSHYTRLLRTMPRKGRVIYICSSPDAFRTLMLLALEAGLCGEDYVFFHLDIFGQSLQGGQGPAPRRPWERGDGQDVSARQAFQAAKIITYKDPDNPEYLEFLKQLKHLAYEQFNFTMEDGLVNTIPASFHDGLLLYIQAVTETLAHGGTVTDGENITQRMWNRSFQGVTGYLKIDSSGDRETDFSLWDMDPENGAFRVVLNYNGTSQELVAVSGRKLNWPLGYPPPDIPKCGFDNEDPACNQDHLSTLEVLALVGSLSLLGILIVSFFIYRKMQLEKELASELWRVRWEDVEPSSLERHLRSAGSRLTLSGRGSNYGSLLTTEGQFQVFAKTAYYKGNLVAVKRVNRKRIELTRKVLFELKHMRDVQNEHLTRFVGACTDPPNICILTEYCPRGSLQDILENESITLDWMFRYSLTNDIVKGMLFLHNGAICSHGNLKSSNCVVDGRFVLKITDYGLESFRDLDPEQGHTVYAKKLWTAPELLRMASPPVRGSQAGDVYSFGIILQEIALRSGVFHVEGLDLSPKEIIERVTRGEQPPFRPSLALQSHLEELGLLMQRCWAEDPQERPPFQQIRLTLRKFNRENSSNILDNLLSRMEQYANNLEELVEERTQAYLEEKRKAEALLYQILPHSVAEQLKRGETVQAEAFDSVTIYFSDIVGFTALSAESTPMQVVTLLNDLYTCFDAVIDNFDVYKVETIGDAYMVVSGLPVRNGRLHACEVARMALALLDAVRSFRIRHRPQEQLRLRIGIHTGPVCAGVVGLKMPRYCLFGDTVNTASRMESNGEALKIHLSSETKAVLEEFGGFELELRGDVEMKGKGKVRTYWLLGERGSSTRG
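Compound pre-incubated 30 min at room temperature on GloSensor-loaded HEK293 cells stably carrying hNpr1 and the pGS-40F cGMP biosensor. Stimulation uses hNppA at 0.1 nM final; luminescence is taken at baseline and 20 min post-agonist.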
HEK293 tox – kills HEK 293 cells; Potency, µM (series often up to 115 µM), for inactives: at the top dose activity change, negative = cytotoxicity, hits mostly inhibitors; 6.6% of 94,000 active; HEK 293 viability, ATP luminescence (CellTiter-Glo), 48-72 h; further: nearly all actives have a fitted effect of over 60% in size
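Cells seeded first (HEK 293, 250 cells/well), then compound added by pintool. Incubation ran 48 or 72 hr at 37 degree Celsius. CellTiter-Glo was added and luminescence imaged after 10 min at room temperature.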
* = called active by the depositor; i = inactive; ? = inconclusive; nt = not tested or not shown; [ ] = another dose, or the depositor's remark. Only some compounds are listed: those with a hit (about 7.2% of all), similar ones and a draw of the others. Unless noted, the call rests on the fitted dose curve; in most records, active means well fitted curve in the direction sought with a large enough effect; inconclusive means small, poorly fitted or top-dose-only effect, or another doubt; inactive means no such curve, though single readings can be large; an effect the other way counts as inactive or inconclusive. Unless noted, on the % scale 0 is the no-effect control and ±100 the full control effect; potency means the concentration at half of the fitted maximal effect.

SMILES	Luciferase inh	3T3 cytotox	SNCA expr inhib	HEK293 viab	hNpr1 antagonist	HEK293 tox
Cc1cccc(-c2noc([C@@H]3C[C@@H](O)CN3Cc3cccc(C#N)c3)n2)c1	?	?	99%[87.6 µM]	-12%[87.6 µM]	-15%[70.6 µM]	?
COc1ccc(C(=O)N[C@H]2C[C@@H](c3nc(-c4ccccc4)no3)N(C)C2)cc1	i	?	-3%[87.6 µM]	?	-4%[70.6 µM]	?
CN1Cc2ncnc(N3CCN(Cc4ccccc4)CC3)c2CN(C2CCC2)C1=O	i	-23%	8%	9%	-1%	-13%
Cc1nc(-c2c3n(c(=O)n(Cc4ccc(Cl)cc4)c2=O)CCCC3)no1	i	-13%	-11%	7%	-1%	-1%
COc1ccc(-c2ccccc2)cc1N1C(=O)[C@@H]2C[C@H]1CN2C(=O)C(C)(C)C	i	?	-22%	-12%	3%	-25%
O=C1NC2(CCN(Cc3ccc(F)cc3)C2)COc2ccccc21 (configuration not stated)	i	28µM*	-23%[87.6 µM]	-8%[87.6 µM]	-16%[70.6 µM]	?
COc1ccc2[nH]c3c(c2c1)CCNC31CCN(C(=O)c2ccco2)CC1	i	?	12%	-10%[12.5 µM]	0%	?
CC(=O)N1CC2(CCCN(Cc3ccc(Cl)cc3)C2)Cc2ccccc21 (configuration not stated)	nt	-19%	2%	0%	nt	?
Cc1nn(-c2ccccc2)c2c1C(C)N(C1CCN(C(=O)c3cccc(Cl)c3)C1)C2=O (configuration not stated)	nt	32µM*	nt	nt	nt	22µM*
Cc1nn(-c2ccccc2)c2c1C(C(C)C)N(C1CN(C(=O)c3ccccc3)C1)C2=O (configuration not stated)	nt	?	nt	nt	nt	45µM*
COc1ncccc1-c1nc(-c2c(C)noc2C)cc2c1cc(C)n2CCN(C)C	i	10µM*	24%[87.6 µM]	-14%[87.6 µM]	3%[70.6 µM]	?
Cc1noc(C)c1-c1ccc2c(n1)CN(Cc1ccc(F)cc1)C(=O)CO2	i	?	4%[87.6 µM]	2%[87.6 µM]	-16%[70.6 µM]	?
CC(C)(C)c1[nH]nc2c1C(c1ccnc3ccccc13)CC(=O)N2 (configuration not stated)	i	32µM*	15%	-19%	-5%	-8%
CC(C)C[C@@H]1N[C@H](C(=O)NCCN(C)C)Cc2cn(CC3CC3)c3cccc1c23	i	32µM*	-43%[87.6 µM]	?	-1%[70.6 µM]	32µM*
O=C(CCC1CCCN(Cc2ccc3nonc3c2)C1)N1CCOCC1 (configuration not stated)	i	-4%	-14%	6%	-1%	-22%
COc1ccc(C(=O)NC2CCN(c3cnn(C)c(=O)c3)CC2)c(OC)n1	i	-25%	2%	?	-2%	?
COc1ccc(-c2nc(C)nc3c2CN([S+](=O)([O-])c2ccccc2)CC3)cc1	nt	35µM*	44%	-4%	nt	i
Cn1ncc(CN2CCCC23CCN(c2ccc(C(F)(F)F)cn2)CC3)c1C1CC1	i	?	7%	-11%	4%	?
COc1ccc(F)cc1-c1ccc(CN2CCC(NC(=O)Nc3ccc(Cl)cc3)C2)cc1 (configuration not stated)	nt	11µM*	nt	nt	nt	13µM*
CC(=O)NCC(=O)N1[C@H]2CC[C@H]1c1cc(Nc3ncc(C(F)(F)F)c(NC4CCC4)n3)ccc12	nt	nt	?	-21%	nt	nt
O=C(Nc1ccc([C@H]2OCC(=O)N(Cc3ccc(F)cc3)[C@@H]2CO)cc1)C1CC1	i	-26%[174 µM]	-2%[87.6 µM]	6%[87.6 µM]	5%[70.6 µM]	-25%[172 µM]
Cc1noc(C)c1-c1cc(-c2ccc(CN(C)C)cc2)cn2cncc12	i	28µM*	44%[87.6 µM]	-5%[87.6 µM]	0%[70.6 µM]	?
COCCN1CC(CO)C2(CCN(C(=O)COc3cccc(C)c3)CC2)C1 (configuration not stated)	i	-1%	24%	3%[12.5 µM]	-1%	?
Cc1cc(C)cc(NC(=O)N2[C@@H]3CC[C@H]2CC(NC(=O)c2ccc(F)cc2)C3)c1 (some centres not stated)	i	?	-26%	-32%	-6%	40µM*
CCc1cccc(NC(=O)C2CCN(C(=O)c3ncn4c3COC(c3ccc(OC)cc3)C4)CC2)c1 (configuration not stated)	?	-2%	22%	-6%	1%	-4%
CN(C)C(=O)c1ccc(-c2ncc3c(n2)OCCN(Cc2ccccc2)C3=O)cc1	i	-21%[138 µM]	24%[87.6 µM]	-4%[87.6 µM]	1%[70.6 µM]	?
